About 83,000 compounds went through this panel and 20% of them were active in at least one assay; those are over-represented in the sample as a whole.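 48-hour exposure, single concentration, 96-well plates; percent growth endpoint where 0 means no net growth. Active: below 10.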 A number with no mark means an inactive call. Active and inactive are the calls of the source.
Experiments:
Assay in all cases: NCI-60 one-dose screen, 48 h (100 = growth as untreated, 0 = no growth, -100 = all killed)
Conditions in all cases: 10 µM unless noted
HCT-15 colon = tested on: HCT-15 colon
HT29 colon = tested on: HT29 colon
SNB-75 CNS = tested on: SNB-75 CNS
SNB-19 CNS = tested on: SNB-19 CNS
U251 CNS = tested on: U251 CNS
PC-3 prostate = tested on: PC-3 prostate
SK-MEL-5 melanoma = tested on: SK-MEL-5 melanoma
UACC-62 melanoma = tested on: UACC-62 melanoma
LOX IMVI melanoma = tested on: LOX IMVI melanoma
SK-MEL-28 melanoma = tested on: SK-MEL-28 melanoma
SK-MEL-2 melanoma = tested on: SK-MEL-2 melanoma
EKVX NSCLC = tested on: EKVX NSCLC
SN12C renal = tested on: SN12C renal
UO-31 renal = tested on: UO-31 renal
TK-10 renal = tested on: TK-10 renal
ACHN renal = tested on: ACHN renal
CAKI-1 renal = tested on: CAKI-1 renal
A498 renal = tested on: A498 renal
CCRF-CEM leukemia = tested on: CCRF-CEM leukemia
MOLT-4 leukemia = tested on: MOLT-4 leukemia

Compound	growth (HCT-15 colon)	growth (HT29 colon)	growth (SNB-75 CNS)	growth (SNB-19 CNS) [%]	growth (U251 CNS)	growth (PC-3 prostate)	growth (SK-MEL-5 melanoma)	growth (UACC-62 melanoma)	growth (LOX IMVI melanoma)	growth (SK-MEL-28 melanoma)	growth (SK-MEL-2 melanoma)	growth (EKVX NSCLC)	growth (SN12C renal)	growth (UO-31 renal)	growth (TK-10 renal)	growth (ACHN renal)	growth (CAKI-1 renal)	growth (A498 renal)	growth (CCRF-CEM leukemia)	growth (MOLT-4 leukemia)
Cc1sc2nc(CSc3nnc(-c4ccco4)o3)[nH]c(=O)c2c1C	90.7%	118%	108%	106	88%	102%	97.5%	108%	99.2%	110%	96.4%	110%	114%	106%	189%	93.8%	99.9%	110%	64.3%	48.7%
O=[N+]([O-])c1cccc(-c2cc(-c3cc(Br)ccc3O)[nH]n2)c1	15.6%	48.3%	38.8%	25.4	17.9%	13%	6.28% (active)	15.2%	6.51% (active)	42.1%	24%	18.1%	24.8%	20.1%	12.5%	10.2%	40.5%	40%	8.04% (active)	4.68% (active)
CC(=O)N1Cc2ccccc2C(C)Cc2cc(Cl)ccc21 (stereo not given)	105%	97.6%	101%	101	105%	95.8%	103%	98%	105%	112%	105%	94.5%	104%	97.8%	98.4%	109%	90%	75.7%	110%	97%
Cc1oc2ncnc(Nc3ccccc3)c2c1C(=O)NCCO	98.1%	106%	90.7%	93.9	102%	107%	97.5%	86.2%	95.4%	98.9%	113%	97.6%	93.2%	87.7%	122%	91.8%	90.8%	78.2%	97.4%	-0.282% (active)
O=C(O)C(=Cc1c2ccccc2cc2ccccc12)C(=O)O	106%	105%	104%	101	101%	97.2%	104%	93.5%	86.8%	114%	104%	104%	101%	82%	93.3%	97.6%	99.9%	83.3%	101%	92.4%
O=C1NCC(c2cc3ccccc3[nH]c2=O)Nc2ccccc21 (stereo not given)	106%	98.3%	99.6%	102	102%	93.2%	97.2%	98.3%	98.5%	103%	100%	106%	99.7%	76.8%	87.8%	99.7%	88.1%	104%	110%	111%
CCCCCCCCCCC/C=C\C[C@H](O)C/C=C1/C(=O)C=C[C@@H]1C/C=C\CCCC(=O)OC	-43% (active)	-22.5% (active)	-4.49% (active)	18.2	-69% (active)	-20% (active)	-85.3% (active)	-39.9% (active)	-92.4% (active)	-20.4% (active)	-24.4% (active)	1.38% (active)	-24.7% (active)	-63% (active)	0.114% (active)	-20.1% (active)	13.8%	99.7%	12.2%	-0.235% (active)
C/C1=C\CCC2(C)OC2CC2CCC(C)(O)C(CC1)C2(C)C (stereo not given)	89.4%	107%	108%	87.7	91%	85.2%	84.8%	88%	101%	119%	106%	81.1%	101%	99.2%	97%	92.5%	87.7%	106%	84.1%	97.9%
CCN(CC)CCC(=O)c1cccc2ccccc12	102%	110%	101%	102	104%	95.3%	114%	97%	94.3%	111%	114%	100%	102%	87.6%	109%	98.8%	90.7%	101%	100%	102%
CCCn1c(=S)sc2c(Cl)nc(C)nc21	12.7%	84%	8.62% (active)	93.5	79%	100%	108%	54.7%	-78.5% (active)	102%	1.85% (active)	106%	113%	103%	137%	83.1%	63.8%	98.5%	72%	116%
C=C1C(=O)O[C@H]2[C@H]1CC/C(Cn1cc(-c3ccccc3C(F)(F)F)nn1)=C\CC[C@@]1(C)O[C@@H]21	-70.7% (active)	-85.3% (active)	35.1%	53.3	13.1%	-31.1% (active)	14.5%	-61.8% (active)	-91.7% (active)	-58.9% (active)	-42.2% (active)	-78.6% (active)	-35.3% (active)	-94.5% (active)	-50.1% (active)	-85.4% (active)	-48.8% (active)	25.9%	-28.5% (active)	-11.7% (active)
Cc1cc(C(=O)O)c(N)c(C)n1	100%	112%	89.4%	110	104%	96.4%	115%	96.6%	94.7%	117%	119%	95.4%	106%	83.4%	101%	109%	92.3%	101%	107%	101%
COc1ncc(-c2ccc3ncnc(Nc4cccc(Cl)c4)c3c2)cc1NS(=O)(=O)CCN1CCOCC1	6.62% (active)	10.1%	-19.2% (active)	21.2	28.3%	12.4%	-19.6% (active)	-21.4% (active)	1.29% (active)	-4.89% (active)	-1.15% (active)	-20.7% (active)	10.1%	-8.52% (active)	-19.6% (active)	7.46% (active)	1.1% (active)	-35.9% (active)	22.5%	2.58% (active)
O=P([O-])(O)OP(=O)([O-])O.[NH-][C@H]1CCCC[C@@H]1[NH-].[OH-].[OH-].[Pt+4]	102%	110%	86.6%	107	91.1%	99.5%	106%	103%	102%	118%	117%	100%	105%	96.6%	102%	86.3%	94.8%	81.7%	98.4%	87.8%
COC(=O)c1ccc2nc(-c3cc4ccccc4n3C)n(CCCCOc3cc4c(cc3OC)C(=O)N3CCC[C@H]3C=N4)c2c1	-19% (active)	-53.7% (active)	-79.5% (active)	11.3	1.02% (active)	-6.81% (active)	-75.6% (active)	-95.9% (active)	-54.7% (active)	-57.1% (active)	-40.3% (active)	10.8%	3.64% (active)	-57.3% (active)	-17.7% (active)	-5.96% (active)	-20.7% (active)	-60.3% (active)	-35.1% (active)	3.44% (active)
COc1ncc(-c2ccc3ncnc(Nc4cccc(Cl)c4)c3c2)cc1N(S(C)(=O)=O)S(C)(=O)=O	54.9%	53%	41.1%	72.8	82.1%	52.1%	73.6%	58.1%	63.7%	72.8%	77.4%	30%	64.5%	25.9%	5.88% (active)	22%	26.8%	49.6%	86.8%	69.9%

— PubChem BioAssay (NCI)
